# The whole screen tested about 310,000 compounds, of which about 3,800 (1.2%) were called active.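 Rule for the calls: active = ratio B-score over 3 SD below the library mean, with starting fluorescence within 5 SD of its mean; inactive = the rest, inconclusive results apart.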 What follows is part of a selection rich in actives, with near analogues and random picks from the rest.
# Target: Potassium channel subfamily K member 9 (Homo sapiens) (UniProt Q9NPC2)
# Assay: blockers of human TASK-3 (KCNK9) channel – HEK293 cells, thallium flux, primary screen (AID 488922);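 for B-score: negative B-score means less thallium flux so channel inhibition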
# Conditions: HEK293 KCNK9, FluxOR thallium flux fluorescence, at 10 µM; stronger effect = lower value
# Potassium channel subfamily K member 9 (Homo sapiens), sequence (Q9NPC2 whole entry, looked up): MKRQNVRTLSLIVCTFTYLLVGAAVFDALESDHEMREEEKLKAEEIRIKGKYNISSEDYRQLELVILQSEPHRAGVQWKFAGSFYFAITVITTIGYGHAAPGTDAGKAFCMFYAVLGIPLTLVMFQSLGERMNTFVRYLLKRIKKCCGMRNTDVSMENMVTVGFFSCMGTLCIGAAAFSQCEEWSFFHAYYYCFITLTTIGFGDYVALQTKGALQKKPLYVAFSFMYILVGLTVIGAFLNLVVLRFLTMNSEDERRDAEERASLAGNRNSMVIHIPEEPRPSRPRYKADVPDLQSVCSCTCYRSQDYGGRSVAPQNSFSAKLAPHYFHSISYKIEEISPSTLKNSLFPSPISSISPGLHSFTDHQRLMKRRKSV
row,Structure (SMILES),B-score
1,CC(=O)Nc1ccc(S(=O)(=O)NNC(=O)CCc2ccccc2)cc1,inactive
2,CC(C)CN(C(=O)COC(=O)c1ccc2ccccc2c1)c1c(N)n(Cc2ccccc2)c(=O)[nH]c1=O,inactive
3,CNc1ccc([N+](=O)[O-])cc1C(=O)O,inactive
4,Cc1cc(C)nc(NS(=O)(=O)c2ccc(N3C(=O)C4CCCCC4C3=O)cc2)n1 (stereo unspecified),inactive
5,CCC1CCC/C1=N\NC(=O)c1ccc(Cl)cc1 (stereo unspecified),inactive
6,Cn1nc(C(F)(F)F)c(C(=O)Nc2cccc(C(F)(F)F)c2)c1SCc1ccc(Cl)cc1,-7.25 (active)
7,COc1ccc(OC)c(C(c2nnnn2C(C)(C)C)N2CCc3ccccc3C2)c1 (stereo unspecified),inactive
8,O=C(Nc1ccc2c(c1)OCCO2)C(c1ccc(F)cc1)N1CCCCC1 (stereo unspecified),inactive
9,FC(F)(F)c1cc(-c2cccs2)nc(NCc2ccco2)n1,inactive
10,COc1ccc2c(c1)C(c1cccs1)=NNC(c1cccnc1)=N2,-13 (active)
11,COc1ccc(C(=O)NC2(C(F)(F)F)NC(=O)N(CCCc3ccccc3)C2=O)c(OC)c1OC (stereo unspecified),inactive
12,COc1ccccc1N1CCN(Cc2cc(OC)c3c(c2)OCO3)CC1,inactive
13,CC(OC(=O)c1ccc(NS(=O)(=O)c2ccc3[nH]c(=O)[nH]c3c2)cc1)C(=O)Nc1cccc(Cl)c1Cl (stereo unspecified),inactive
14,CC(C)CC(COCc1ccc(Cl)cc1)N1CCN(C(=O)c2ccc(C(F)(F)F)cc2)CCC1=O (stereo unspecified),-8.19 (active)
15,CCCCCC(O)c1cccc(OCc2ccc3ccccc3n2)c1 (stereo unspecified),-16.3 (active)
16,Cc1c(OC(C)C(=O)N[C@@H](Cc2ccccc2)C(=O)O)ccc2c3c(c(=O)oc12)CCCC3 (stereo partly specified),inactive
17,CCOC(=O)C1=C(c2ccccc2)O/C(=C(/C(=O)OC)C(F)(F)F)S1,inactive
18,Cc1onc(-c2ccccc2Cl)c1C(=O)OCc1nnc(-c2ccccc2)o1,inactive
19,CN(C)N=Nc1ccc2nc[nH]c2c1,inactive
20,O=C(Nc1ccccc1Cl)/C(Cl)=C(\Cl)S(=O)c1ccccc1 (stereo unspecified),-6.6 (active)
21,CCOc1ncccc1C(=O)OCC(=O)NC1CC1,inactive
22,CCOc1ccc(OCC(=O)Nc2c3c(nn2C(C)(C)C)CS(=O)(=O)C3)cc1,inactive

row,Structure (SMILES),B-score
1,Cc1ccc(NC(=O)CC2C(=O)N(Cc3ccccc3)C(=S)N2NC(=O)c2cccc(F)c2)c(C)c1 (stereo unspecified),inactive
2,N#CCOc1ccc(C2=NO[C@@H]3[C@@H]4C[C@@H]([C@H]5C(=O)N(c6ccc7c(c6)OCO7)C(=O)[C@@H]45)[C@H]23)cc1,inactive
3,COc1ccc(/C(N)=N/OC(=O)Cc2ccccc2)cc1,inactive
4,CC(=O)Nc1ccc(OCCC[n+]2cccc(C(=O)[O-])c2)cc1,inactive
5,Brc1ccc(-c2csc(N/N=C/c3ccc4c(c3)OCO4)n2)cc1,inactive
6,CN(Cc1ccccn1)Cc1nc(-c2ccc(Cl)cc2)no1,inactive
7,COc1ccc(-c2nc3c(s2)CCc2onc(-c4ccc(OC)cc4)c2-3)cc1,inactive
8,CC1=C(C(=O)OC(C)(C)C)C(c2ccc(Br)cc2)NC(=O)N1CCCC(=O)O (stereo unspecified),inactive
9,COc1cccc(OC)c1C(=O)Nc1sc2c(c1C(N)=O)CCCC2,-11.2 (active)
10,O=C(CN1C(=O)S/C(=C\c2ccccc2Cl)C1=O)NC1C=CS(=O)(=O)C1 (stereo unspecified),inactive
11,CCC(c1nnnn1Cc1ccco1)N(CCc1ccccc1)Cc1cc2cccc(C)c2[nH]c1=O (stereo unspecified),-8.62 (active)
12,Cc1ccc(C2=Nc3c(ccc4ccccc34)C(c3ccncc3)=NN2)cc1,-10.7 (active)
13,COc1ccc(C2CC(c3cccs3)=NN2C(=O)CCC(=O)O)cc1OC (stereo unspecified),inactive
14,CCN(/N=C/c1ccc(N(C)C)cc1)c1nc2ccccc2[nH]1,inactive
15,O=C(c1ccccc1)C(Cn1cncn1)C(Sc1ccccc1)c1ccccc1 (stereo unspecified),inactive
16,Cc1ccc(S(=O)(=O)c2c(COC(=O)c3cccc(Cl)c3)c(-c3ccccc3)nn2C)cc1,inactive
17,Cc1nn(-c2ccccc2)c(Cl)c1/C=N/NC(=O)c1nn(C)cc1[N+](=O)[O-],inactive
18,Cc1nc2ccccc2nc1N/N=C/c1ccc(O)cc1O,inactive
19,CCOc1ccc2c(c1)C(c1ccc(C)cc1)=NNC(c1ccc(C)cc1)=N2,inactive
20,COC(=O)c1cc(NC(=O)CC2C(=O)NCCN2C(=O)c2ccc(F)cc2)cc(C(=O)OC)c1 (stereo unspecified),inactive
21,COc1cccc(CN2CCNC(=O)C2CC(=O)N(C)CCc2ccccn2)c1 (stereo unspecified),inactive
22,O=S(=O)(NC1CCCCC1N1CCN(c2ccccc2F)CC1)c1ccccc1 (stereo unspecified),-7.59 (active)

row,Structure (SMILES),B-score
1,O=C(c1cccc([N+](=O)[O-])c1)N1CCN(Cc2ccccc2)CC1,inactive
2,CC(C)(C)OC(=O)NNc1c2ccccc2nc2ccccc12,inactive
3,CC(OC(=O)c1ccccc1OCc1ccc(Cl)cc1)C(N)=O (stereo unspecified),inactive
4,COC(=O)N/N=C/c1cn(CCCOc2ccc(C)cc2)c2ccccc12,inactive
5,CNC(=O)c1sc(Nc2ccc(OCc3ccccc3)cc2)nc1C,inactive
6,CS(=O)(=O)N(CC(=O)Nc1ccc(Cl)c(Cl)c1)C1CCCCC1,-7.01 (active)
7,COc1cc(C(=O)OC2CCOC2=O)c([N+](=O)[O-])cc1OC (stereo unspecified),inactive
8,COc1cc(C(=O)OCC(=O)N(CC(C)C)C2CCS(=O)(=O)C2)ccc1OCC(C)C (stereo unspecified),inactive
9,Cc1cc(C)cc(NC(=O)C2CCCN(S(=O)(=O)c3ccc4[nH]c(=O)ccc4c3)C2)c1 (stereo unspecified),inactive
10,CCSc1nsc(NC(=O)Nc2cccc(C(C)=O)c2)n1,inactive
11,COC(=O)CSc1nc2ccccc2c(=O)n1Cc1ccccc1,inactive
12,Cc1ccc(-c2cc(C(=O)N/N=C/C=C/c3ccco3)c3ccccc3n2)cc1C,inactive
13,Cc1cccc2cc3c(N)c(C(=O)N4CCCc5ccccc54)sc3nc12,-6.79 (active)
14,O=C(c1ccc(Cn2cc([N+](=O)[O-])cn2)o1)N1CCCC1,inactive
15,COc1cccc(C(O)c2nc3ccccc3n2C)c1 (stereo unspecified),inactive
16,O=C1CCCC(O)=C1N=Nc1ccc2ncsc2c1,inactive
17,CN(C)c1ccc(C(CNC(=O)c2ccc(F)cc2)c2c[nH]c3ccccc23)cc1 (stereo unspecified),-13 (active)
18,C=CCOc1ccc(/C=N/NC(=O)C(C)Sc2ccccn2)cc1OCC (stereo unspecified),-8.3 (active)
19,FC(F)(F)c1ccc2c3n(nc2c1)CCN=C3c1ccc(Cl)cc1,inactive
20,CC(C)Cc1nnc(NC(=O)CN2C(=O)NC3(CCCCC3)C2=O)s1,inactive
21,CCC[C@@H]1C[C@@]1(CCC)[C@@H](NC(=O)c1ccccc1)c1ccc(C(=O)OC)cc1,inactive
22,O=C(CSc1ncn[nH]1)NCc1ccc2c(c1)OCO2,inactive

# Reference: PubChem BioAssay AID488922 (Johns Hopkins Ion Channel Center, 2010)
